Compound activity: PubChem BioAssay, several laboratories
Sampled rows, rich in hits. Any-hit rate of the full collection: about 3%.
GDH-TPI inh: inhibits GDH-TPI coupling enzymes, artifact for Mtb FBA screen. GDH-TPI coupled enzyme counterscreen, NADH absorbance. inhibition, % at 4.8 µM. 360,000 compounds, 1.2% hits. AID 588335; in the data active = inhibition above about 30%;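 also: 0% = DMSO wells and 100% = wells lacking the enzyme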
Mtb BioA inh: inhibitors of Mycobacterium tuberculosis BioA enzyme. purified M. tuberculosis BioA enzyme, plate reader. inhibition, % at 9.99 µM. 360,000 compounds, 0.096% hits. AID 602481; in the data active = inhibition above about 40%
FadD28 FP inh: blocks FadD28 binding to the bisubstrate probe; inhibition, % at 12.5 µM; fluorescence polarization; 360,000 compounds, 0.22% hits; in the data active = inhibition above about 8.5%, passing the limit was not always enough
Rv3671c inh: inhibitors of M. tuberculosis serine protease Rv3671c; 320,000 compounds, 0.048% hits; AID 2606; inhibition, % at 5.96 µM; in the data active = inhibition above about 38%;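 also: extracellular domain of Rv3671c used as enzyme; 0% = enzyme with DMSO and 100% = no enzyme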
Mtb FBA inh: inhibitors of M. tuberculosis fructose-bisphosphate aldolase | purified M. tuberculosis FBA, fluorescence read-out | inhibition, % at 1 µM | P9WQA3 | 360,000 compounds, 2.3% hits; in the data active = inhibition above about 27%;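 also: 0% = vehicle and 100% = reference inhibitor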
Target sequence (P9WQA3 whole entry, looked up): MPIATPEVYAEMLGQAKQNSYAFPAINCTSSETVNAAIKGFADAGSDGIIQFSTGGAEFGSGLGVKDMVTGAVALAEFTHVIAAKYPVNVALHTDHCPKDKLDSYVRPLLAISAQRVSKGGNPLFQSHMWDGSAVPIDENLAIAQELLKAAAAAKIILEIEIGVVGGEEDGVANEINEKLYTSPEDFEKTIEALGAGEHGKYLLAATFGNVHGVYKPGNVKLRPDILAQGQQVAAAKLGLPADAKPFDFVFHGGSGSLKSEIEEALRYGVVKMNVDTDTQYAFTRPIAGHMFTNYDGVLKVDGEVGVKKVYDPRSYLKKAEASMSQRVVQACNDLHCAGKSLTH
Numbers without * were called inactive; . = not tested or not shown; + = active, no number.

SMILES	GDH-TPI inh	Mtb BioA inh	FadD28 FP inh	Rv3671c inh	Mtb FBA inh
Cc1c(/C=N/Nc2ccc(F)cc2)c(O)n(C)c(=O)c1C#N	33*	.	-2	-2	-6
CN1C(=O)c2cc(NC(=O)c3cccc(C(F)(F)F)c3)ccc2OC[C@H]2O[C@@H](CC(=O)NCCN3CCCC3)CC[C@H]21	.	2	.	.	.
Cc1c(OCC(=O)NCCN2CCOCC2)ccc2c3c(c(=O)oc12)CCC3	9	36	0	-2	15
CCOC(=O)c1sc(NC(=O)CSc2n[nH]c(-c3ccccc3)n2)c(C#N)c1C	33*	2	-3	-39	7
Cc1cc(-c2nc3ncccc3o2)ccc1NC(=S)NC(=O)C(C)C	11	.	-1	-10	4
CNC[C@H]1Oc2c(NC(=O)Nc3cccc4ccccc34)cccc2C(=O)N([C@H](C)CO)C[C@@H]1C	.	-2	.	.	.
C(=C\c1nnc(-c2cccs2)o1)/c1ccccc1	51*	0	2	-12	18
CC(C)NC(=O)Nc1ccc2c(c1)C(=O)N([C@H](C)CO)C[C@H](C)[C@@H](CN(C)C(=O)Nc1ccc(F)cc1)OCCCC[C@@H](C)O2	.	0	.	.	.
CCCn1c(=N)c(S(=O)(=O)c2ccccc2)cc2c(=O)n3cccc(C)c3nc21	-7	6	0	2	2
Cc1ccc(NS(=O)(=O)c2ccc(-c3cnc(C4CC4)o3)cc2)cc1	8	-3	-4	-45	0
Cc1noc(C)c1NC(=O)Nc1ccc2c(c1)C(=O)N([C@@H](C)CO)C[C@@H](C)[C@@H](CN(C)Cc1ccccc1)OCCCC[C@H](C)O2	.	2	.	.	.
N#CC(C#N)=NNc1ccc(S(N)(=O)=O)cc1	21	0	25*	3	-13
COc1ccc(S(=O)(=O)Nc2cccc3c2O[C@H](CN(C)S(=O)(=O)c2ccc(Cl)cc2)[C@@H](C)CN([C@@H](C)CO)C3=O)cc1	.	-3	.	.	.
O=c1c(O)c(-c2cc(O)c(O)c(O)c2)oc2cc(O)cc(O)c12	32*	0	14*	-39	-3
CCC(=O)N1[C@H](C(=O)NC2CCC2)[C@@H](CO)[C@@H]2Cn3c(ccc(C4=CCCC4)c3=O)[C@@H]21	.	-2	.	.	.
N#CCN1CCC/C1=C\[N+](=O)[O-]	32*	-2	-2	5	-4
COc1ccc(/C=C/C(=O)O/N=C(\N)c2ccccc2)cc1OC	40*	5	-5	-6	6
CC(=NC1CC1)C1=C(O)c2ccccc2C1=O	38*	1	-2	-1	0
O=C(CSc1nnc(-c2ccco2)o1)NCCc1ccccc1	0	1	-1	-1	0
CCc1ccc(N2CN=c3s/c(=C\c4ccccc4)c(=O)n3C2)cc1	35*	-1	-3	1	0
CN(C[C@@H]1[C@@H](c2ccccc2)[C@H](CO)N1CC1CC1)C(=O)c1cccc(F)c1	.	2	.	.	.
Cc1c(C)c2c(OCC(=O)N3CCC(C(=O)O)CC3)cc3c(c2oc1=O)CCC(C)(C)O3	36*	-1	-4	5	+
CCCC#Cc1ccc([C@H]2[C@H](C#N)N(S(C)(=O)=O)[C@H]2CO)cc1	.	1	.	.	.
CCN(CC)S(=O)(=O)c1ccc(N/N=C(\C)c2ccncc2)nc1	38*	-1	0	-10	-4
COc1ccc(/C=C/C(=O)Nc2nc(N)n(-c3ccccc3)n2)cc1	33*	.	-1	5	-3
SMILES	GDH-TPI inh	Mtb BioA inh	FadD28 FP inh	Rv3671c inh	Mtb FBA inh
Cc1c(CCC(=O)NC2CC2)c(=O)oc2cc(O)ccc12	15	0	-2	7	+
O=C(N/N=C/c1ccc2c(c1)OCO2)c1ccc(NS(=O)(=O)c2cccs2)cc1	33*	.	2	4	3
Cc1ccsc1/C=N/Nc1nc2ccccc2[nH]1	32*	-1	3	.	5
COc1cc([N+](=O)[O-])cc(/C=N/NC(=O)c2ccc(C)nc2)c1O	37*	.	-1	14	-12
COC(=O)c1ccc(-c2cc(C(=O)O)c3cc4c(cc3n2)OCCO4)cc1	21	.	4	5	+
CCN(CC)C(=O)c1c(C)nc2ccccn12	2	0	-1	-2	1
COc1ccc(C(=O)C2CCCN(Cc3cccc(C)n3)C2)c(OC)c1 (stereo unspecified)	-1	0	-4	5	3
COc1ccc(C(=O)NCCc2c[nH]c3ccccc23)cc1S(=O)(=O)N1CCCCC1C (stereo unspecified)	4	6	62*	-16	0
CCOC(=O)c1c(-c2ccccc2)oc2ccc(O)c(CN(C)C)c12	16	1	-2	-7	-3
Cc1cc(OCC(=O)O)c2c3c(c(=O)oc2c1)CCCC3	6	0	-2	1	185*
Cc1ccccc1-c1noc(N)c1C#N	13	-5	-1	-1	3
Cc1ccc(N=C2NC(=O)/C(=C\c3ccsc3)S2)c(C)c1	33*	1	0	-1	-3
Cc1occc1C(=O)N/N=C/c1ccc(Br)s1	13	-2	-4	1	-1
C[C@@H]1CN([C@@H](C)CO)C(=O)Cc2cc(NC(=O)Nc3cccc4ccccc34)ccc2O[C@@H]1CN(C)C(=O)Nc1ccc2c(c1)OCO2	.	-3	.	.	.
N#Cc1c(N)n(CCNC(=O)c2ccc(Cl)cc2)c2nc3ccccc3nc12	18	-1	1	-12	199*
C[C@H](CO)N1C[C@H](C)[C@@H](CN(C)C(=O)c2ccccc2)Oc2cc(C3=CCCCC3)ccc2S1(=O)=O	.	-1	.	.	.
N#C/C(=C\c1ccc(O)c(Br)c1)C(=O)NCc1ccccc1	8	.	-1	1	-1
CCC(=O)Nc1ccc2c(c1)C(=O)N(C)C[C@H](OC)[C@H](C)CN(C(=O)c1cnccn1)[C@H](C)CO2	.	-1	.	.	.
COC(=O)[C@@H]1[C@@H](CO)[C@@H]2Cn3c(ccc(-c4ccc(F)cc4)c3=O)[C@@H]2N1C(=O)C1CC1	.	-1	.	.	.
COc1ccc(C2Nc3ccccc3NC3=C2C(=O)CC(C)(C)C3)cc1OC (stereo unspecified)	8	-2	-2	5	2
COc1ccccc1N(C(=O)c1snc(C(N)=O)c1N)C(C(=O)NCc1ccccc1)c1ccc(O)cc1 (stereo unspecified)	2	-1	-3	.	18
CO[C@H]1CN(C)C(=O)c2cc(NC(=O)C3CCCC3)ccc2OC[C@@H](C)N(C(=O)CC2CC2)C[C@H]1C	.	0	.	.	.
CSc1ccc(-c2cc(=O)c3ccccc3o2)cc1	45*	4	-3	-8	+
C[C@@H]1CCCCO[C@@H](CN(C)C(=O)Nc2ccc3c(c2)OCO3)[C@H](C)CN([C@H](C)CO)C(=O)c2cc(NC(=O)Cc3ccccc3)ccc2O1	.	-4	.	.	.
Cn1cc(/C=N/NC(N)=S)c2ccccc21	37*	.	-3	13	1
O=C(C[C@@H]1C[C@H]2c3cc(NS(=O)(=O)c4ccc(F)cc4)ccc3O[C@H]2[C@H](CO)O1)NCc1cccc(F)c1	.	0	.	.	.
Cc1ccc(NC(=O)CN2C(=O)S/C(=C/c3ccc(O)c([N+](=O)[O-])c3)C2=O)cc1C	12	.	31*	.	-8
O=C(Oc1cc2oc(=O)c3c(c2cc1Cl)CCCC3)c1cccs1	10	.	1	-6	173*
